Data: ChEMBL document CHEMBL2218924, “A broad activity screen in support of a chemogenomic map for kinase signalling research and drug discovery” (Biochem J, 2013)

Columns and labels:
[1] = biological target: Platelet-derived growth factor receptor alpha (Homo sapiens) (UniProt P16234); conditions: at 1 µM
[2] = biological target: Platelet-derived growth factor receptor alpha (Homo sapiens) (UniProt P16234); conditions: at 10 µM
[3] = biological target: Platelet-derived growth factor receptor beta (Homo sapiens) (UniProt P09619); conditions: at 10 µM
Platelet-derived growth factor receptor beta (Homo sapiens), sequence (P09619 whole entry): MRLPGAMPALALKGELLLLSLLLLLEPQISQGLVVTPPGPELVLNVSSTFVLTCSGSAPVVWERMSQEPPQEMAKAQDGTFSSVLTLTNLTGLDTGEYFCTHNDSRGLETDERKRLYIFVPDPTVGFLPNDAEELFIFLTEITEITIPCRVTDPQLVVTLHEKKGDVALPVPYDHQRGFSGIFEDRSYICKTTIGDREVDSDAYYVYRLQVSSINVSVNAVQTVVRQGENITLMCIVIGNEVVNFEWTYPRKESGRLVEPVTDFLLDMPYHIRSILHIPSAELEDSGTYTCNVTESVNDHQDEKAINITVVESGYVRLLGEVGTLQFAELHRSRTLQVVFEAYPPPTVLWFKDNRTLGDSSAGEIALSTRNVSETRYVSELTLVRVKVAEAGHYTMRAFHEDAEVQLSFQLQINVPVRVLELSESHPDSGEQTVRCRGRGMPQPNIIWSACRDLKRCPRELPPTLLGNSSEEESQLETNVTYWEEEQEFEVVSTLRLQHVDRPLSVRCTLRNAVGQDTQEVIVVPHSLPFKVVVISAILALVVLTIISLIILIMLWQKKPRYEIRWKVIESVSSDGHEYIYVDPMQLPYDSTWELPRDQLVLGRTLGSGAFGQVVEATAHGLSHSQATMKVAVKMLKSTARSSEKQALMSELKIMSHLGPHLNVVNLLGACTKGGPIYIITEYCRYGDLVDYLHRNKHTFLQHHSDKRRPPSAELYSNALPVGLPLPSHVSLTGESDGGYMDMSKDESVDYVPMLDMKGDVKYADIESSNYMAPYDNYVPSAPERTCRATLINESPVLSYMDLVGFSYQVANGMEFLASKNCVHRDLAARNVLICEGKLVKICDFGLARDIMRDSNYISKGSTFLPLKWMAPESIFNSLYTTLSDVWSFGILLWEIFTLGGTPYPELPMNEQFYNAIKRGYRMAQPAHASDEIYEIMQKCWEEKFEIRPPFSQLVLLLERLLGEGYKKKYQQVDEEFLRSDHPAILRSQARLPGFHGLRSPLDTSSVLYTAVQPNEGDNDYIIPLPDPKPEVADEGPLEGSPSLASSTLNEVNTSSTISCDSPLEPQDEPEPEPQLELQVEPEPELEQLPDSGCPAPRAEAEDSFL

[4] = biological target: T1, 3-phosphoinositide-dependent protein kinase 1 (Homo sapiens) (UniProt O15530); conditions: at 1 µM
T1 sequence (whole entry): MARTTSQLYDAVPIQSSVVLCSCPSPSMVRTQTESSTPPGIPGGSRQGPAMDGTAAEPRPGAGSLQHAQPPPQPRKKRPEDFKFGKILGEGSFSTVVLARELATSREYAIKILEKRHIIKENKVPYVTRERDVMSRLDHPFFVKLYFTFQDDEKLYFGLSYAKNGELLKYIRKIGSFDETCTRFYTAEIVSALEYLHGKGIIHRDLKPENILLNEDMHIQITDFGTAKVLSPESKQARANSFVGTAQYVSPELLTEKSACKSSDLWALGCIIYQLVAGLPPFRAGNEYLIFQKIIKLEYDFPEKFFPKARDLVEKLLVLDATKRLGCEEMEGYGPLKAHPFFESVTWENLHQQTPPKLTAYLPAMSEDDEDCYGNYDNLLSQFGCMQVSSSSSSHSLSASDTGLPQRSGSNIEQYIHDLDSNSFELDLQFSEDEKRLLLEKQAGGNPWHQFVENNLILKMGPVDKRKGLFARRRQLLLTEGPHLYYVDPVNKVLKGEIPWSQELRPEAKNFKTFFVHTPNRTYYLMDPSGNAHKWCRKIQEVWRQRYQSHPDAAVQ

[5] = biological target: T1, 3-phosphoinositide-dependent protein kinase 1 (Homo sapiens); conditions: at 10 µM
[6] = biological target: cAMP-dependent protein kinase catalytic subunit alpha (Homo sapiens) (UniProt P17612); conditions: at 1 µM
[7] = biological target: cAMP-dependent protein kinase catalytic subunit alpha (Homo sapiens) (UniProt P17612); conditions: at 10 µM
[8] = biological target: RAC-gamma serine/threonine-protein kinase (Homo sapiens) (UniProt Q9Y243); conditions: at 1 µM
RAC-gamma serine/threonine-protein kinase (Homo sapiens), sequence (Q9Y243 whole entry): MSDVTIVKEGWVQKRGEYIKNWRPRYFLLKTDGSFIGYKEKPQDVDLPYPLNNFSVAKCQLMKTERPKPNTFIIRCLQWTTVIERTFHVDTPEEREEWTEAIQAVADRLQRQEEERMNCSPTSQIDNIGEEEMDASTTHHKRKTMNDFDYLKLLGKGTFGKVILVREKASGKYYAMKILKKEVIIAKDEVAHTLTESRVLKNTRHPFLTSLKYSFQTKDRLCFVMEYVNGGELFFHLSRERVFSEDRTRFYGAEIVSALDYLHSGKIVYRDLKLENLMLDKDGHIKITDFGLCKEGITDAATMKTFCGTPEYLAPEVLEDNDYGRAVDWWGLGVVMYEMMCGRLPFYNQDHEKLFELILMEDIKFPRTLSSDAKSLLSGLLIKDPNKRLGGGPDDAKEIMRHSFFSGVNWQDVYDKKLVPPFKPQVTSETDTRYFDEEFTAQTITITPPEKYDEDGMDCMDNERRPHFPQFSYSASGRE

[9] = biological target: RAC-gamma serine/threonine-protein kinase (Homo sapiens) (UniProt Q9Y243); conditions: at 10 µM
[10] = biological target: Platelet-derived growth factor receptor beta (Homo sapiens) (UniProt P09619); conditions: at 1 µM

Platelet-derived growth factor receptor alpha (Homo sapiens), sequence (P16234 whole entry): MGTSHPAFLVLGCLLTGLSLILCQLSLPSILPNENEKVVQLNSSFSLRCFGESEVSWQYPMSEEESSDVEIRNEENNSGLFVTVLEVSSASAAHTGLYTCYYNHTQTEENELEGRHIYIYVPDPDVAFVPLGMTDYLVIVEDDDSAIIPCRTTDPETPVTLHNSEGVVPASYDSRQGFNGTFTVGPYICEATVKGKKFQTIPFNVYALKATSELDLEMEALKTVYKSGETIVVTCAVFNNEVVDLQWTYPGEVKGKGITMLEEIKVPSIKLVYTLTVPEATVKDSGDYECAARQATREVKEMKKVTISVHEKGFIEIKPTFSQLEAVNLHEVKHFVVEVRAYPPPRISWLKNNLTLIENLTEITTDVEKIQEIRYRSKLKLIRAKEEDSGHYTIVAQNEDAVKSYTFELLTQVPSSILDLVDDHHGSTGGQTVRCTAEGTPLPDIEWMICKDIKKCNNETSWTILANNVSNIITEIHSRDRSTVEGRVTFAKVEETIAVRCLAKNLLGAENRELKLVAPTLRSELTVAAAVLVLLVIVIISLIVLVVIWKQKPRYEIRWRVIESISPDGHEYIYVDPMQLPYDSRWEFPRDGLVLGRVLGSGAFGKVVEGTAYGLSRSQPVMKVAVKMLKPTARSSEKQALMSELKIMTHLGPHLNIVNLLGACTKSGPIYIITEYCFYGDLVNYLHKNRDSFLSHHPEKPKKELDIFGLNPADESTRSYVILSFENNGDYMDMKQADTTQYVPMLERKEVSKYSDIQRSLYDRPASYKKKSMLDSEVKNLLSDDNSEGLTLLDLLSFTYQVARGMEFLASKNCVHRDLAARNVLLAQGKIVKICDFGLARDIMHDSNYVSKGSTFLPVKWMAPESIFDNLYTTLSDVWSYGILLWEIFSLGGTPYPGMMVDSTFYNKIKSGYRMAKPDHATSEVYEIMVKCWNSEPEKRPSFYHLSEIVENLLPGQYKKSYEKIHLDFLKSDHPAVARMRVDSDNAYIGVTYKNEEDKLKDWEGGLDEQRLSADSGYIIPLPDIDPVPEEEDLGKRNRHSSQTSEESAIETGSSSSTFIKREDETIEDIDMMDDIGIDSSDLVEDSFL

SMILES	residual activity [1]	residual activity [2]	residual activity [3]	residual activity [4]	residual activity [5]	residual activity [6]	residual activity [7]	residual activity [8]	residual activity [9]	residual activity [10]
COc1ccc2c(c1)c(C1=C(c3c[nH]c4ccccc34)C(=O)NC1=O)cn2CCCN(C)C	106%	66%	63%	62%	14%	37%	17%	30%	9%	
NC(=O)Nc1sc(-c2ccc(F)cc2)cc1C(N)=O	41%	20%	55%	57%	17%	92%	82%	85%	55%	89%
Nc1ncnc2[nH]nc(Nc3ccc(F)cc3)c12	105%	111%	109%	92%	40%		77%		71%	107%
CCN(CC)CCNC(=O)c1c(C)[nH]c(/C=C2\C(=O)Nc3ccc(Cl)cc32)c1C	2%	1%	1%	78%	39%	81%		79%	33%	1%
CC(C)(C)n1nc(Cc2cccc3ccccc23)c2c(N)ncnc21	116%	72%	71%	108%	117%	34%	8%	92%	44%	99%
O=C(c1ccccc1)c1ccc(N2CCOCC2)cc1O	113%	92%	99%			69%	81%			116%
Cn1c2ccccc2c2c3c(c4c5ccccc5n(CCC#N)c4c21)CNC3=O	98%	76%		6%	6%					
CC(C)(C)c1nc2c3ccc(F)cc3c3c(=O)[nH]ccc3c2[nH]1	102%			3%	1%			60%	63%	
O=C(CCCc1ccc(-c2ccccc2F)cc1)Nc1ccc(O)cc1	103%		125%	105%	90%	107%	128%	109%	87%	102%
N#C/C(=C\c1ccc(O)c(O)c1)C(=O)NCc1ccccc1	122%	100%				76%	75%		83%	
CCOC(=O)c1c(C)[nH]c(/C=C2\C(=O)Nc3ccccc32)c1C	43%	45%	92%							90%
Cn1sc(=O)n(Cc2ccccc2)c1=O	100%	100%				91%	89%	85%	84%	
CCCCc1c(-c2ccc(OC)cc2)[nH]c2nccnc12	105%	111%	105%	70%	65%	86%		119%		104%
O=C(O)/C=C/c1cc(Br)c(Br)c(Br)c1Br	100%	103%		107%	99%	96%	71%	105%	61%	
COc1ccc(-c2cnc3c(-c4ccsc4)cnn3c2)cc1	99%	92%				80%	82%			
CCCC(=O)Oc1ccc2[nH]c(C(=O)c3cc4ccccc4[nH]3)cc2c1	108%	85%	93%			88%	89%	102%	103%	99%
COc1cc2nccc(Oc3ccc(NC(=S)NC(=O)c4ccccc4C)cc3)c2cc1OC	7%	2%	9%			90%		94%	72%	31%
O=C(c1cc2cc(O)ccc2[nH]1)c1cc2cc(O)ccc2[nH]1	46%	6%	6%	79%	23%	74%				35%
O=C1Nc2ccc(Cl)cc2/C1=C/c1cc(Cl)c(O)c(Cl)c1	60%	10%	25%			68%	66%	96%	80%	75%
O=C1NC(=O)c2c1c1c3ccccc3[nH]c1n1cncc21	96%	92%	92%	56%	39%	82%	88%	84%	64%	88%

SMILES	residual activity [1]	residual activity [2]	residual activity [3]	residual activity [4]	residual activity [5]	residual activity [6]	residual activity [7]	residual activity [8]	residual activity [9]	residual activity [10]
O=C1Cc2c([nH]c3ccc([N+](=O)[O-])cc23)-c2ccccc2N1	109%	112%	100%	45%	45%			118%		107%
c1ccc(-c2cnc(Nc3ccc(OCCN4CCCC4)cc3)s2)cc1	7%	1%	0%	113%	114%	78%	133%			3%
CN(C)S(=O)(=O)c1ccc2c(c1)/C(=C/c1cc3c([nH]1)CCCC3)C(=O)N2	33%	29%	90%					92%	88%	80%
NCCNc1ncc(C(N)=O)c(Nc2cccc(C(F)(F)F)c2)n1	107%	74%				114%	141%		43%	
O=C(Nc1ccc(Cl)cc1)c1ccccc1NCc1ccncc1	39%	7%	4%							46%
COc1cc2ncnc(Nc3cccc(Cl)c3)c2cc1OC	104%	87%	103%			111%	101%	112%		102%
Oc1cccc(-c2nc(N3CCOCC3)c3oc4ncccc4c3n2)c1	127%		98%			95%	85%	95%	95%	
Nc1ncnc2c1c(-c1ccc(Oc3ccccc3)cc1)cn2C1CCCC1	17%	4%	6%	104%	95%	85%	88%	98%	71%	54%
COc1cc2c(cc1OC)-c1n[nH]c(Nc3cccc(F)c3)c1C2	2%	1%	1%	104%	106%		98%		109%	11%
Fc1ccc(-c2nc3n(c2-c2ccncc2)CCS3)cc1			128%			94%	84%			123%
CSc1nc(-c2ccc(F)cc2)c(-c2ccnc(NC(C)c3ccccc3)c2)[nH]1 (stereo unspecified)						101%	133%			
O=C1NC(=O)C(c2c[nH]c3ccccc23)=C1c1c[nH]c2ccccc12		77%	83%	71%	18%		55%	100%	36%	
N#Cc1c(NC(=O)c2cccc3ccccc23)sc2c1CCCC2			92%				91%		81%	
O=C1NC(=O)C(c2cn(CCCn3ccnc3)c3ccccc23)=C1Nc1ccccc1				39%	8%	69%	43%	50%	15%	
O=C1Cc2c([nH]c3ccc(Br)cc23)-c2ccccc2N1						89%	94%			
Nc1nc(Nc2ccc(S(N)(=O)=O)cc2)nn1C(=O)c1c(F)cccc1F			82%	68%	21%			110%		108%
O=C1NC(=O)C(c2cn(CCCO)c3ncccc23)=C1c1cnccn1			96%					98%	89%	
O=C1C(Cl)=C(N2C(=O)CCC2=O)C(=O)c2ccccc21			93%			95%	84%	89%	87%	95%
O=C(Nc1nc2ccccc2n1CCN1CCOCC1)c1cccc([N+](=O)[O-])c1			81%	104%	81%		80%	103%	84%	104%
COc1ccc(CNC(=O)Nc2ncc([N+](=O)[O-])s2)cc1			100%			109%				101%

SMILES	residual activity [1]	residual activity [2]	residual activity [3]	residual activity [4]	residual activity [5]	residual activity [6]	residual activity [7]	residual activity [8]	residual activity [9]	residual activity [10]
O=S(=O)(NCCNC/C=C/c1ccc(Br)cc1)c1cccc2cnccc12						2%	6%	31%	4%	
O=c1cc(N2CCOCC2)oc2c1ccc1ccccc12						101%	104%	111%	102%	98%
Cc1cc(C)c(/C=C2\C(=O)Nc3ccccc32)[nH]1								101%		
Nc1nccc(-c2c(-c3ccc(F)cc3)ncn2C2CCNCC2)n1							64%			
O=C(NC(NC(=S)Nc1ccc(F)c([N+](=O)[O-])c1)C(Cl)(Cl)Cl)C(c1ccccc1)c1ccccc1 (stereo unspecified)			96%	103%	87%			98%	69%	97%
O=S(=O)(c1cccc2cnccc12)N1CCCNCC1						53%	17%		55%	
Nc1n[nH]c2nc3ccccc3nc12					85%			87%	93%	
CCCCc1c(-c2ccc(O)cc2)[nH]c2nccnc12				60%	31%					
O=c1c(-c2ccc(F)cc2)c(-c2ccncc2)[nH]n1-c1ccc(Cl)cc1			99%						65%	100%
COc1cc2nccc(Oc3ccc(NC(=O)Nc4cc(C)on4)c(Cl)c3)c2cc1OC			2%			108%	98%			13%
CC(C)c1nn(-c2c(Cl)cccc2Cl)c2nc(Cc3ccc(OCCO)cc3)[nH]c(=O)c12			105%	101%	99%	90%	89%	93%	89%	103%
CN([C@@H](Cc1ccc(OS(=O)(=O)c2cccc3cnccc23)cc1)C(=O)N1CCN(c2ccccc2)CC1)S(=O)(=O)c1cccc2cnccc12			98%						60%	
N#C/C(=C1/Nc2ccccc2S1)c1ccnc(NCCc2cccnc2)n1								89%	16%	
CC(C)[C@H](CO)Nc1nc(Nc2cc(N)cc(Cl)c2)c2ncn(C(C)C)c2n1			92%			93%	87%			
Nc1ncnc2c1cnn2-c1ccccc1		101%			87%				73%	
O=C1Nc2ccccc2/C1=C\c1c(Cl)[nH]c2ccccc12					85%					
NC(=O)c1ccc(-c2nc(-c3ccc4c(c3)OCCO4)c(-c3ccccn3)[nH]2)cc1			75%			92%	96%	98%	94%	
O=c1cc(N2CCNCC2)oc2c(-c3ccccc3)cccc12			88%			72%	83%	85%	85%	99%
